# Screening data (PubChem BioAssay)
# IL-1B inflam inh: inhibitors of inflammasome signaling (IL-1 beta secretion); activity change, % at 57.5 µM; AID 743279; THP-1 LPS/ATP IL-1B secretion, AlphaLISA, 16 h; stronger effect = lower value; hit rate 4.7% among 360,000; in the data active = activity change below about -50%; inconclusive = mostly about -30% to -49%
#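 THP-1 cells pretreated 1 hr with compounds (up to 57.5 uM final), then stimulated with LPS (250 ng/mL final) plus ATP (1.25 mM final); secreted IL-1B measured by AlphaLISA after 16 hr, decreased signal indicating inhibition.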
# HT1080-NT tox: kills 2HG-producing HT-1080-NT fibrosarcoma cells; Potency, µM (doses to about 46.1 µM), for inactives: at the top dose activity, negative = less viability, usual class: cytotoxic; hit rate 1.6% among 360,000; HT-1080-NT fibrosarcoma viability, CellTiter-Glo ATP luminescence, 48 h; AID 686970;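 note: NT is the 2HG producing partner of a matched IDH1 knockdown line; potency is the fitted concentration of half-maximal effect; 0% = DMSO-treated cells and -100% = media-only wells without cells; nearly all actives have a fitted effect of over 55% in size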
#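 Luminescent CellTiter-Glo readout after 48 hours of compound exposure at 37 degrees C defined viability of HT-1080-NT cells. Activity was normalized to DMSO wells and cell-free media wells; concentration-response curves were fitted and assigned curve classes.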
# TDP1 cell noCPT: qHTS for Inhibitors of human tyrosyl-DNA phosphodiesterase 1 (TDP1): qHTS in cells in absence of CPT; DT40 Tdp1-/- hTDP1 cells, no CPT, ATP luminescence, 48 h; Potency, µM (top dose mostly 46.2 µM), inactives show at the top dose activity change, negative = growth inhibition, hits mostly inhibitors; hit rate 15% among 420,000; note: potency is the fitted concentration of half-maximal effect; nearly all actives have a fitted effect of over 55% in size
#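 Seeded 400 DT40-hTDP1 cells/well (vehicle DMSO, no 20 nM CPT); pinned compounds; ≥48 hr at 37 °C; CellTiter-Glo luminescence as viability measure.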
# TDP1 cell CPT: DT40-hTDP1 cell growth loss with CPT | chicken DT40 Tdp1-/-;hTDP1 cells + 20 nM CPT, ATP luminescence, 48 h | Potency, µM (doses to about 46.2 µM), for the others: top-dose activity change, negative = growth inhibition, actives largely listed as inhibitors | hit rate 12% among 420,000 | AID 686979; note: potency is the fitted concentration of half-maximal effect; nearly all actives have a fitted effect of over 55% in size
#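 Cell growth measured by CellTiter-Glo luminescence after a minimum 48 h, 37 C compound exposure with 20 nM CPT in Tdp1-knockout DT40 cells stably expressing hTDP1, seeded 400/well; qHTS titration format.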
# HT1080 IDH1KD tx: toxicity to HT-1080 IDH1 knockdown cells (counter line). Potency, µM (highest dose often 46.1 µM), for the others: top-dose activity, negative = toxicity, actives largely listed as cytotoxic. hit rate 2% among 360,000. HT-1080 IDH1 knockdown viability, ATP luminescence, 48 h;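 note: potency is the fitted concentration of half-maximal effect; 0% = DMSO wells and -100% = cell-free medium wells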
#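 Assay cells: HT-1080 with IDH1 knockdown, 750 per well, RPMI/5% FBS. Exposure: 48 h at 37 °C following 2 h pre-incubation. Read: CellTiter-Glo luminescence; fitted concentration-response, curve class assigned.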
# Active calls of the source: *; i = inactive; ? = inconclusive; · = no result given; [ ] = another dose, or the depositor's remark. Rows were chosen to be rich in hits. Some 19% of all compounds tested hit in one or more screens of this group. Unless noted, calls come from the whole dose curve; as a rule, active = well fitted curve in the direction sought with a large enough effect; inconclusive = small, poorly fitted or top-dose-only effect, or another doubt; inactive = no such curve, though single readings can be large; an effect the other way counts as inactive or inconclusive. Unless noted, % is set by controls: 0 for no effect and ±100 for the full control effect.
SMILES,IL-1B inflam inh,HT1080-NT tox,TDP1 cell noCPT,TDP1 cell CPT,HT1080 IDH1KD tx
Cc1ccc(S(=O)(=O)N2CCCCC2)cc1NC(=O)CCCOc1ccccc1,-4,-4%,21µM*,?,-1%
Nc1nc(Nc2ccccc2F)sc1C(=O)c1ccccc1,-20,-10%,?,12µM*,-27%
Cc1cnc(C(=O)OCC(=O)c2ccc(C)s2)cn1,9,1%,-17%,7%,-8%
COc1cccc(C2(CC(=O)N3CCN(c4ccccn4)CC3)CC(=O)N(C3CCCC3)C2=O)c1 (configuration not stated),·,·,?,1%,·
Cc1cc2c(=O)c(C(=O)c3ccncc3)cn(CC(=O)Nc3cccc(C)c3C)c2cc1C,·,·,-16%,-23%,·
O=c1oc2c(-c3ccc([N+](=O)[O-])cc3)cc(O)cc2s1,-4,-12%,?,?,-8%
COc1ccc(NC(=O)CCNS(=O)(=O)c2ccc3c(c2)c(=O)n(C)c(=O)n3C)c(OC)c1,9,15%,-19%,17%,17%
CN(C)CCNc1ncnc2sc(-c3ccccc3)cc12,-72*,?,18µM*,?,?
Cc1cccc(NC(=O)CN2CCN(CC(=O)Nc3ccc(-c4ccccc4)cc3)CC2)c1C,-10,-1%,?,?,-24%
CCCCN(C)S(=O)(=O)c1ccc(C(=O)N=c2sc3cc(NC(C)=O)ccc3n2C)cc1,6,3%,-86%,?,-3%
COCCCN(C(=O)CC1OC(=O)c2ccccc21)c1c(N)n(Cc2ccccc2)c(=O)[nH]c1=O (configuration not stated),1,-2%,4%,5%,4%
O=C1[C@H]2[C@@H](c3ccc(C(F)(F)F)cc3)N[C@]3(CCCN(Cc4ccco4)C3=O)[C@H]2C(=O)N1Cc1ccccc1,29,10%,-4%,-3%,4%
CCCSc1ncc(Cl)c(C(=O)Nc2ccc(S(=O)(=O)N(C)c3ccccc3)cc2)n1,·,·,21µM*,?,·
CN(CC(=O)Nc1cccc(S(=O)(=O)NC2=NCCCCC2)c1)Cc1ccc(C(C)(C)C)cc1,?,?,21µM*,29µM*,-18%
Cc1ccccc1N(C(=O)Cn1nnc(-c2cccs2)n1)C(C(=O)NCCC(C)C)c1ccco1 (configuration not stated),-51*,-1%,?,?,-9%
Cc1ccc(-n2ncc3c(NNC(=O)c4ccco4)ncnc32)c(C)c1,1,12%,-11%,0%,16%
Cc1ccc(S(=O)(=O)N2CCN(c3nc(CN4CCCC4)nc4sc(C)c(C)c34)CC2)cc1,?,-25%,?,?,-15%
CCOc1ccc(C(=O)Nc2cccc3ncccc23)cc1Br,0,-4%,-21%,?,0%
O=C(c1ccc(-n2cccn2)cc1)N1CCN(c2ncccc2C(F)(F)F)CC1,i,-1%,?,?,-8%
COCCNC(=O)Cn1cnc2sc(C)c(S(=O)(=O)N3CCN(c4ccccc4OC)CC3)c2c1=O,13,2%,-8%,11%,1%
O=C(c1cc(=O)[nH]c2ccccc12)N(Cc1nnc(-c2ccccc2Cl)o1)C1CC1,-8,6%,?,13µM*,10%
O=C(CCCn1c(=O)c2ccccc2n(Cc2cccc(Cl)c2)c1=O)NCCc1ccc(Cl)cc1,·,·,18µM*,?,·
Cc1ccc(S(=O)(=O)N2CCC(=O)N([C@H](COCc3cccc(C(F)(F)F)c3)C(C)C)CC2)cc1,24,-23%,16µM*,?,-26%
CSc1ccc(CN(C)C(=O)CN2C(=O)NC3(CCCC3)C2=O)cc1,10,-8%,-19%,0%,0%
COc1ccc(CNC(=O)C2CCN(C(=O)c3csc(Nc4ccc(C)cc4)n3)CC2)cc1,-53*,-14%,?,?,-20%
SMILES,IL-1B inflam inh,HT1080-NT tox,TDP1 cell noCPT,TDP1 cell CPT,HT1080 IDH1KD tx
COc1ccc(/C=N/n2cnn(Cc3ccccc3Cl)c2=S)cc1OC,-55*,3%,?,?,-5%
Cc1ccc(C(=O)Nc2cccc(-c3nc(CNC(=O)C4(C)CC4)c(C)o3)c2)s1,·,·,-6%,-9%,·
CC(C)Oc1ccc(C(=O)Nc2nnc3n2CCS3)cc1,·,·,-21%,-24%,·
O=c1[nH]c(-c2ccccc2)ncc1OCc1ccccc1,-7,11%,-22%,13µM*,20%
Cc1cccc(-n2nc([N+](=O)[O-])c(=NCc3cccnc3)n2O)c1,22,-1%,?,12µM*,?
C/C(Cn1nnc([N+](=O)[O-])n1)=N\NC(=O)c1ccccc1Cl,63,?,?,23µM*,?
NS(=O)(=O)c1cccc(NC(=O)CN2CCN(Cc3ccc4c(c3)OCO4)CC2)c1,0,0%,-20%,5%,7%
O=P(Cc1cccc2ccccc12)(c1ccccc1)c1ccccc1,-9,2%,21µM*,?,-8%
Nc1nc2c(ncn2[C@@H]2O[C@H](CO)[C@@H](O)[C@H]2O)c(=O)[nH]1,·,·,4%,18%,·
CC(=O)c1ccc(NC(=O)c2nc(-c3ccccc3)n(-c3ccccc3Cl)n2)cc1,·,·,18µM*,26µM*,·
NC(N)=N/N=C/c1ccc(Br)cc1,?,?,4.1µM*,2.6µM*,?
COc1cc(C2c3cc4c(cc3C(OC3OC5COC(c6cccs6)OC5C(O)C3O)C3COC(=O)C23)OCO4)cc(OC)c1O (configuration not stated),15,?,0.026µM*,0.023µM*,?
CC1C/C(=N\NC(N)=S)c2cc(Cl)ccc2S1 (configuration not stated),12,?,?,-2%,-17%
Cc1cc(CCCCCCCCc2cc(C)cc(=O)o2)oc(=O)c1,7,6%,16µM*,?,-7%
CC(C)P(=O)(c1cccc(C(=O)O)c1)C(C)C,6,-1%,-8%,-19%,2%
Cc1ccc(-c2nc(S(=O)(=O)c3ccccc3)c(SCC(=O)NCC3CCCO3)o2)cc1 (configuration not stated),-25,0%,23µM*,?,-10%
O=C(CSc1nn(-c2ccccc2)c(=S)s1)Nn1cnnc1,14,6%,-1%,0%,2%
